Screens: PubChem, National Center for Advancing Translational Sciences (NCATS)
This is a sample that favours compounds with a hit; in the whole collection about 14% have one here.
Pf growth 96h: inhibits malaria parasite growth, 96 h | P. falciparum luciferase reporter growth, 96 h | hit rate 6.9% among 320,000 | Potency, µM (highest dose often 28.7 µM), for inactives: top-dose activity change, negative = inhibition, hits mostly inhibitors | AID 504834; note: potency is the fitted concentration of half-maximal effect
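Parasite growth measured via integrated firefly luciferase reporter in P. falciparum. Infected erythrocytes at 2% hematocrit, 0.05% parasitemia final were treated 96 hours at 37 C under 5% CO2, and luminescence was read.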
Pf growth 48h: P. falciparum growth inhibition at 48 hours (one generation) | P. falciparum luciferase growth in erythrocytes, 48 h | Potency, µM (doses to about 28.7 µM), inactives show at the highest dose activity change, negative = inhibition, usual class: inhibitors | hit rate 5.9% among 310,000 | AID 504832; note: potency is the fitted concentration of half-maximal effect
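Luciferase-expressing parasites in RBCs, 2% Hct / 0.1% parasitemia final; RPMI 1640 + 0.5% Albumax; 37 C, 5% CO2, one generation; luminescence read-out, lower signal = inhibition.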
HCMV antiviral: blocks human cytomegalovirus replication. HFF cells, HCMV-luciferase reporter, 72 h; stronger effect = lower value. activity change, negative = inhibition, % at 57.5 µM. hit rate 4.5% among 410,000; in the data active = activity change below about -60%; inconclusive = no clear call, values can overlap the other calls; inactive = above about -39%
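After 16 h attachment at 37C, HFF cells received test compound and HCMV-luciferase (1 PFU/cell); reporter luminescence read 72 h later, data normalized against buffer-only and known inhibitor Salinomycin.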
Sm TGR inh: inhibitors of Schistosoma mansoni thioredoxin glutathione reductase. Q962Y6. purified TGR, DTNB reduction, TNB absorbance 405 nm. Potency, µM (doses to about 114 µM), for inactives: top-dose activity change, negative = inhibition, usual class: inhibitors. hit rate 3% among 360,000; note: potency is the fitted concentration of half-maximal effect; nearly all actives have a fitted effect of over 60% in size
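First, TGR (20 nM dispensed) and NADPH were mixed with compound. Second, a 15 min room-temperature incubation followed. Third, further NADPH and then DTNB were added to start the reaction. Finally, TNB absorbance was monitored kinetically.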
FBPA Giardia inh: blocks Giardia fructose-bisphosphate aldolase activity | purified Giardia FBPA | hit rate 0.71% among 290,000 | Potency, µM (series often up to 59.6 µM), for inactives: at the highest dose activity, negative = inhibition, actives largely listed as inhibitors; note: potency is the fitted concentration of half-maximal effect; nearly all actives have a fitted effect of over 55% in size
Target sequence (A8B2U2 whole entry, looked up): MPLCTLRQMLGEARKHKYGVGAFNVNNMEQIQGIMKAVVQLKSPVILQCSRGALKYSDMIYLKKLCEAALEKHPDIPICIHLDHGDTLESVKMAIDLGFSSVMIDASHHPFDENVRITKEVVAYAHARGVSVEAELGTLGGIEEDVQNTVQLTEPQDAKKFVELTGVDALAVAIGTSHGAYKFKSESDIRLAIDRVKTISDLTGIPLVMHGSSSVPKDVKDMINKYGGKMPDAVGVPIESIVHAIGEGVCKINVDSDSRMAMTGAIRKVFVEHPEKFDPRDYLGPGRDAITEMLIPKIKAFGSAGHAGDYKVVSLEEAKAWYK
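40 nM FBPA preincubated 10 min at RT with compound (up to 57.5 uM final), then substrate plus GAPDH/TPI/NAD/arsenate coupling and diaphorase/resazurin added. Fluorescence read after 20 min at RT, 525/598 nm.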
Active calls of the source: *; ? = inconclusive; . = no result shown; [ ] = remark or other dose. Unless noted, calls come from the whole dose curve; as a rule, active = well fitted curve in the direction sought with a large enough effect; inconclusive = small, poorly fitted or top-dose-only effect, or another doubt; inactive = no such curve, though single readings can be large; an effect the other way counts as inactive or inconclusive. % is set by controls: 0 for no effect and ±100 for the full control effect.

SMILES	Pf growth 96h	Pf growth 48h	HCMV antiviral	Sm TGR inh	FBPA Giardia inh
CCOC(=O)[C@]1(C#N)[C@@H]2C=CC(C(C)=O)=CN2[C@@H](C(N)=O)[C@@H]1c1ccsc1	?	7.3%	-12.5	39.8µM*	?
CCN(CC)S(=O)(=O)c1ccc2c(c1)N(CC(=O)N1CCN(c3ccc(Cl)cc3)CC1)C(=O)CO2	.	.	-8.7	-0.3%	.
Cn1c(Cc2cccc3ccccc23)nnc1SCC(=O)N1CCN(c2ccccc2)CC1	?	?	?	9.7%	2.3%
COCCc1nn2c(=O)cc(COC(=O)c3ccc(OC)c(OC)c3)nc2s1	.	.	-11.6	-7.2%	.
CCc1cccc2c(C(=O)CSc3nnc(-c4ccncc4)n3C)c[nH]c12	10.4µM*	?	-16.9	3.2%	-10.3%
CC(C)(O)C#CC#CCN1CCOCC1	10.4µM*	7.4%	-15.7	0.0%	3.9%
COc1ccc(Cn2c(=O)[nH]c3cc(C(=O)N4CCN(c5cccc(OC)c5)CC4)ccc3c2=O)cc1	.	.	-8.9	33.7%	.
CN(C(=O)c1c[nH]c(=O)cc1C(F)(F)F)c1ccc(Cl)cc1	?	?	-9.7	-18.4%	0.5%
COc1cc(/C=C/C(=O)NC(C)C)ccc1OCc1ccccc1	-0.2%	13.1µM*	18.3	-11.6%	0.0%
CC(NC(=O)COC(=O)c1ccc(N(C)C)cc1)c1ccccc1 (centres undefined)	8.9%	11.7µM*	1.5	7.2%	0.6%
CC(C)C(=O)N1CCN(c2ccccc2NC(=O)Cc2ccc(Cl)cc2)CC1	-3.2%[5.75 µM]	13.1µM*	4.0	0.8%	-2.5%
CC(=O)OC[C@H]1O[C@@H](ON=C(C)C)[C@H](OC(C)=O)[C@@H](OC(C)=O)[C@H]1OC(C)=O	.	.	.	.	4.0%[12.9 µM]
Cc1ccc2onc(CC(=O)N3CCN(c4ccccc4)CC3)c2c1	.	.	0.8	0.6%	.
Cc1ccc(C)c(N=Nc2nc3ccccc3n2C)c1	0.465µM*	0.522µM*	?	7.1%	-5.6%
COCCNC(=O)c1ccc(CN2CCC(Cc3ccccc3)CC2)cc1	?	-11.6%	-1.8	-6.3%	-0.3%
O=C(Nc1ccc2nc(-c3cccnc3)[nH]c2c1)c1ccco1	?	-0.4%	-67.0*	-25.3%	-7.4%
CC(=O)Nc1cc(-c2ccc(N3CCN(C)CC3)cc2)cn2c(-c3ccc(F)c(Cl)c3)cnc12	.	.	-29.7	.	.
COc1ccccc1/C=C/C=N/NC(=O)c1ccccn1	-2.0%	358.5%	115.1	-6.8%	-6.5%
CCN(CC(=O)Nc1ccccc1OC)C(=O)c1cc(S(=O)(=O)N2CCCCCC2)ccc1OC	5.22µM*	?	-2.5	1.4%	.
O=C(Cn1nnc2ccccc2c1=O)Nc1ccc2c(c1)CCC2	?	24.3%	84.8	-31.1%	1.5%
c1ccc(-c2nnc(N3CCN(c4ccccn4)CC3)c3ccccc23)cc1	.	7.38µM*	?	6.3%	-3.1%
COc1ccc(C2=C/C(=C\c3cccc(OC(C)=O)c3)C(=O)O2)cc1	?	17.9%	-65.0*	-33.7%	-0.1%
COc1ccccc1CNC(=O)c1ccc(OC(C)C)cc1	15.1%[5.75 µM]	14.9%	-12.0	-0.1%	-2.9%
O=C1/C(=C\c2cc3c(cc2Cl)OCO3)N2CCC1CC2	5.86µM*	20.8%	?	-14.8%	?
COc1cccc(COC(=O)c2nn(-c3ccccc3)nc2N)c1	-3.1%	-6.7%	-25.0	-1.3%	-0.6%
SMILES	Pf growth 96h	Pf growth 48h	HCMV antiviral	Sm TGR inh	FBPA Giardia inh
COc1cc(Cl)c(CN2CCC(CO)(CCOc3ccccc3)CC2)cc1OC	?	?	-12.6	0.6%	5.3%
COC(=O)c1cccc(NC(=S)Nc2ccc(Cl)c(Cl)c2)c1	0.2%	6.2%	-25.1	22.4µM*	-18.3%
CCN(CC)S(=O)(=O)c1ccc(N2CCOCC2)c(NC(=S)NC(=O)c2ccco2)c1	1.47µM*	2.62µM*	0.0	-23.3%	-23.9%
CCCNC(=O)c1cn(CC)c2cc(N3CCN(C(=O)c4ccco4)CC3)c(F)cc2c1=O	3.29µM*	?	-36.1	0.0%	.
Cc1ccc(Cl)cc1-n1ncc2c(NC3CCCCC3)ncnc21	.	.	-78.2*	3.6%	.
CCN(c1ccccc1)c1cc2ccccc2c(=O)[nH]1	3.6%	?	-64.2*	-10.2%	?
CCCCN(C)CCN1C(=O)C2C(C(=O)Nc3ccc(Cl)cc3)C3C=CC2(O3)C1C(=O)NC1CCCCC1 (centres undefined)	-3.1%	10.4µM*	37.8	-16.5%	12.1%
